Cav3 T inh – human Cav3.2 channel inhibition, primary screen; Cav3.2-expressing cells, Fluo-4 calcium fluorescence FDSS; hits give low values; 100,000 tested, 4% active; O95180; B-score at 10 µM; AID 449739;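 active means single-dose well whose peak fluorescence ratio is a statistical outlier from its plate by either plate-standardised score or position-corrected B-score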
CYP2C19 activ – increases human CYP2C19 enzyme activity. 96,000 tested, under 10 active. recombinant CYP2C19, luciferin-H EGE luminescence; hits give high values; 0 = fully inhibited enzyme, 1 = untreated enzyme. activation factor at 5 µM. P33261;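 active means activation factor of at least 2 at 5 µM in the primary screen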;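 further: 0 = wells with 2.5 mM tranylcypromine and 1 = vehicle-only wells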
CYP2C9 act – activators of human CYP2C9; P11712; activation factor at 5 µM; AID 1024; 96,000 tested, 1.4% active; recombinant CYP2C9, luciferin-H conversion, luminescence; hits give high values; factor 1 = untreated enzyme, 0 = blocked;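 active means activation factor of 2 or more for CYP2C9 at a 5 µM dose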;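 further: 0 = sulfaphenazole-blocked wells and 1 = vehicle-only wells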
Target sequence (P11712 whole entry, looked up): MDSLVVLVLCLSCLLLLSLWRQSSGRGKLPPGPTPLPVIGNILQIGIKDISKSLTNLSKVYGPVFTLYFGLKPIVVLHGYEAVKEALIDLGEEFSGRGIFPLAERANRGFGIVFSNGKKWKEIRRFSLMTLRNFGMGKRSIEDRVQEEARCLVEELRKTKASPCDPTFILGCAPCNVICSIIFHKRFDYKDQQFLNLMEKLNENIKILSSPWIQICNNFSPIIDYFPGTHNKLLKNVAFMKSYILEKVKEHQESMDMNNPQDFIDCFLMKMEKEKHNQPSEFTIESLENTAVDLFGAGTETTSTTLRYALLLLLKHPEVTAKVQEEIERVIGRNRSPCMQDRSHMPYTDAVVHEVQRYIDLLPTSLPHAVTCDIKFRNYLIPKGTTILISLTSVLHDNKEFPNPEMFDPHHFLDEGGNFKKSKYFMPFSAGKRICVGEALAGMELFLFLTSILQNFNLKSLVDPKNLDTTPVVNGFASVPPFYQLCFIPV
CYP2C19 inhib – inhibitors of human CYP2C19; P33261; CYP2C19 Supersomes, luciferin-H EGE luminescence, 30 min; inhibition, % at 5 µM; 96,000 tested, 21% active; AID 778;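 active means CYP2C19 inhibition above a set limit at 5 µM in the primary screen, cut at about 50% in these data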;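 further: plate controls were negative control wells for no effect and 2.5 mM tranylcypromine positive control for full effect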
CYP2C9 inhib – blocks human cytochrome P450 2C9. P11712. CYP2C9 Supersomes, luciferin-H conversion, luminescence. inhibition, % at 5 µM. 96,000 tested, 20% active;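 active means blocking of liver enzyme CYP2C9 beyond about 50% at 5 µM, limit read from the data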
* = called active by the depositor. Compounds with a hit are over-represented: about 27% of the library has one in this group of screens.

Results for O=C(NCc1ccccn1)C1Nc2ccc(OC(F)(F)F)cc2C2C=CCC12 (stereo unspecified) ?
Cav3 T inh: -3.1

Results for COC(=O)Nc1snnc1C ?
Cav3 T inh: 0.33; CYP2C19 activ: 0.9; CYP2C9 act: 0.8; CYP2C19 inhib: 9; CYP2C9 inhib: 16

Results for Cc1ccc(-c2nc(CS(=O)CC(=O)NCc3ccccc3)c(C)o2)cc1 (stereo unspecified) ?
Cav3 T inh: -1.7; CYP2C19 activ: 0.8; CYP2C9 act: 0.7; CYP2C19 inhib: 18; CYP2C9 inhib: 35

What do the screens show for `COC(=O)c1c(NC(=O)CSc2nnnn2-c2ccccc2)sc2c1CCCC2`?
Cav3 T inh: -0.89; CYP2C19 activ: 0.7; CYP2C9 act: 0.3; CYP2C19 inhib: 32; CYP2C9 inhib: 72*

Results for CN1OC(COC(=O)c2ccccc2)CC1c1ccccc1 (stereo unspecified) ?
Cav3 T inh: -0.86; CYP2C19 activ: 0.5; CYP2C9 act: 1.3; CYP2C19 inhib: 50; CYP2C9 inhib: -26

Results for CC1(C)CC2CC(C)(CN2CC(=O)C(C#N)c2ccccc2)C1 (stereo unspecified) ?
Cav3 T inh: 0.49; CYP2C19 activ: 0.2; CYP2C9 act: 1; CYP2C19 inhib: 80*; CYP2C9 inhib: 2

What do the screens show for `Cc1occc1C(=O)Nc1cccc(C(=O)NCc2ccccc2)c1`?
Cav3 T inh: -3.8*; CYP2C19 activ: 0.3; CYP2C9 act: 0.1; CYP2C19 inhib: 68*; CYP2C9 inhib: 93*

How did Cc1cc2c(nn1)CCC/C2=N\O do in these assays?
Cav3 T inh: 0.047; CYP2C19 activ: 1.1; CYP2C9 act: 1.1; CYP2C19 inhib: -10; CYP2C9 inhib: -14

How did COc1ccccc1N=c1oc2cc(O)ccc2cc1C(N)=O do in these assays?
Cav3 T inh: 0.88; CYP2C19 activ: 0.9; CYP2C9 act: 0.3; CYP2C19 inhib: 9; CYP2C9 inhib: 71*

What do the screens show for `O=C1NCC2=C1C(c1ccc(Br)cc1)Nc1ccccc1N2` (stereo unspecified)?
CYP2C19 activ: 0.8; CYP2C9 act: 0.5; CYP2C19 inhib: 22; CYP2C9 inhib: 55*

How did CCCSc1nc(NCc2ccco2)c2c3c(sc2n1)COC(C)(C)C3 do in these assays?
Cav3 T inh: -5.6*; CYP2C19 activ: 0.6; CYP2C9 act: 0.4; CYP2C19 inhib: 39; CYP2C9 inhib: 56*

How did Cc1ccc(S(=O)(=O)N(CC(=O)N/N=C/c2cccc(C)c2)c2cccc3cccnc23)cc1 do in these assays?
CYP2C19 activ: 1.1; CYP2C9 act: 0.9; CYP2C19 inhib: -11; CYP2C9 inhib: 11

What do the screens show for `CCc1ccc(NC(=O)C(C)Nc2ccc(S(=O)(=O)NC(C)=O)cc2)cc1` (stereo unspecified)?
Cav3 T inh: 0.56; CYP2C19 activ: 0.9; CYP2C9 act: 0.9; CYP2C19 inhib: 11; CYP2C9 inhib: 10

What do the screens show for `C=CCc1ccccc1OCCn1ccnc1`?
Cav3 T inh: 0.55; CYP2C19 activ: 0.1; CYP2C9 act: 0.1; CYP2C19 inhib: 92*; CYP2C9 inhib: 85*

What do the screens show for `O=C(CSc1nnnn1Cc1ccccc1)N1CCN(c2ccccc2)CC1`?
CYP2C19 activ: 1; CYP2C9 act: 1.2; CYP2C19 inhib: -4; CYP2C9 inhib: -19

What do the screens show for `Cc1cccc(OCc2nnc(SCC(=O)Nc3ccc(C)c(Cl)c3)o2)c1`?
Cav3 T inh: 0.31; CYP2C19 activ: 1.2; CYP2C9 act: 1; CYP2C19 inhib: -15; CYP2C9 inhib: -2

What do the screens show for `Cc1ccc(Nc2nc(N)nc(CSc3nccn3C)n2)cc1`?
Cav3 T inh: 1.2; CYP2C19 activ: 0.6; CYP2C9 act: 0.9; CYP2C19 inhib: 36; CYP2C9 inhib: 6

What do the screens show for `CC(C)(C)c1ccc(OCCNC(=O)c2ncn[nH]2)cc1`?
Cav3 T inh: -0.69; CYP2C19 activ: 0.2; CYP2C9 act: 0.5; CYP2C19 inhib: 75*; CYP2C9 inhib: 53*

How did NC(=O)C1CCN(C(=O)c2cnn(-c3ccccc3)c2NC(=O)c2ccco2)CC1 do in these assays?
Cav3 T inh: -0.19; CYP2C19 activ: 0.9; CYP2C9 act: 1; CYP2C19 inhib: 7; CYP2C9 inhib: -3

Results for Cc1c(C(=O)N2CCCC2)sc(NC(=O)c2cccs2)c1C#N ?
Cav3 T inh: -0.021; CYP2C19 activ: 0.9; CYP2C9 act: 0.1; CYP2C19 inhib: 8; CYP2C9 inhib: 94*

Results for CS(=O)(=O)N(CC(=O)NCCSC1CCCCC1)c1ccc2c(c1)OCO2 ?
Cav3 T inh: -2.1; CYP2C19 activ: 0.3; CYP2C9 act: 0.4; CYP2C19 inhib: 70*; CYP2C9 inhib: 56*

How did Cc1ccc(-c2nc(SCC(=O)NCC3CCCO3)c(-c3ccccc3)[nH]2)cc1 (stereo unspecified) do in these assays?
Cav3 T inh: 0.52

Results for Cc1cccnc1-n1c(CCN2C(=O)c3ccccc3C2=O)nc2ccccc2c1=O ?
Cav3 T inh: -0.28; CYP2C19 activ: 0.6; CYP2C9 act: 0.9; CYP2C19 inhib: 38; CYP2C9 inhib: 7

How did COC(=O)c1nc2nc(C)cc(=O)n2[nH]1 do in these assays?
Cav3 T inh: 0.65; CYP2C19 activ: 1; CYP2C9 act: 1; CYP2C19 inhib: 0; CYP2C9 inhib: 4

Results for O=C(CN(c1ccccc1F)S(=O)(=O)c1ccccc1)NC1CCCCCC1 ?
Cav3 T inh: -1.9; CYP2C19 activ: 1.1; CYP2C9 act: 0.5; CYP2C19 inhib: -11; CYP2C9 inhib: 52*

Results for COc1ccc(CCNC(=O)CCn2cccc2)cc1OC ?
Cav3 T inh: -1.3; CYP2C19 activ: 0.6; CYP2C9 act: 0.8; CYP2C19 inhib: 37; CYP2C9 inhib: 20

What do the screens show for `CC1Cc2ccccc2N1C(=O)COC(=O)c1ccc(S(=O)(=O)N(C)C)cc1` (stereo unspecified)?
Cav3 T inh: 0.37; CYP2C19 activ: 1; CYP2C9 act: 1.2; CYP2C19 inhib: 2; CYP2C9 inhib: -15

How did CC(C)C(c1nnnn1C(C)(C)C)N1CCN(c2cccc(Cl)c2)CC1 (stereo unspecified) do in these assays?
Cav3 T inh: -3.2; CYP2C19 activ: 0.3; CYP2C9 act: 0; CYP2C19 inhib: 70*; CYP2C9 inhib: 98*

How did CC(Sc1nc(N2CCOCC2)c2c(c1C#N)CC(C)(C)OC2)C(=O)Nc1ccccc1 (stereo unspecified) do in these assays?
Cav3 T inh: 0.44

How did CCOC(=O)CC(=O)CSc1ncnc2c1cnn2-c1ccccc1 do in these assays?
Cav3 T inh: 0.12; CYP2C19 activ: 0.7; CYP2C9 act: 0.6; CYP2C19 inhib: 27; CYP2C9 inhib: 37

What do the screens show for `O=S(=O)(NCC(c1cccnc1)N1CCN(c2ccccc2F)CC1)c1cccs1` (stereo unspecified)?
Cav3 T inh: 0.86; CYP2C19 activ: 0.1; CYP2C9 act: 0.3; CYP2C19 inhib: 86*; CYP2C9 inhib: 66*

How did CCOC(=O)C1=C(Cn2ccc(C(F)(F)F)n2)NC(=O)NC1c1ccc2c(c1)OCO2 (stereo unspecified) do in these assays?
Cav3 T inh: 1.6; CYP2C19 activ: 0.3; CYP2C9 act: 0.3; CYP2C19 inhib: 72*; CYP2C9 inhib: 65*

How did O=C(CSc1nc2ccccc2c(=O)[nH]1)N1CCCCCC1 do in these assays?
Cav3 T inh: 1.1; CYP2C19 activ: 0.9; CYP2C9 act: 0.8; CYP2C19 inhib: 12; CYP2C9 inhib: 25

Screening data (PubChem)
